DAX1 inh-1 = DAX1 (NR0B1) inhibitors, primary screen, cell-based, HEK293, Gal4-DAX1, luciferase luminescence; Nuclear receptor subfamily 0 group B member 1 (Homo sapiens), P51843; HEK293 Gal4-DAX1 luciferase reporter; inhibition, % at 6.75 µM; actives 0.99% (n = 340,000); AID 504766, 2011;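 active = inhibition above the mean over all tested compounds plus 3 SD, cut at about 4.2% in these data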;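 also: inhibition shows as a rise in luminescence from relieved DAX1 repression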
Target sequence (P51843 207-470 limits assumed): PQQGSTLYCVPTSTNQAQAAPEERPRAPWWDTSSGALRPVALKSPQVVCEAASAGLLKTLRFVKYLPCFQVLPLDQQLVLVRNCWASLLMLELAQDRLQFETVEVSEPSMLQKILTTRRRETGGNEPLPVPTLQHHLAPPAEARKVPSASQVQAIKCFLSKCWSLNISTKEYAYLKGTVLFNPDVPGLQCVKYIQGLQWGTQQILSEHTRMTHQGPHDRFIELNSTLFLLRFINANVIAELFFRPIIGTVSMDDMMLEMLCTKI
ssDAF-12 act = S. stercoralis DAF-12 nuclear receptor activators, primary screen, cell-based, luminescence, HEK293, GRIP1 co-expression, lit1-tk-luc | HEK293 ssDAF-12/GRIP1 lit1-tk-luc reporter; % of 3 µM dafachronic acid response | activation, % at 6.8 µM | actives 1% (n = 370,000);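 active = activation above the mean over all tested compounds plus 3 SD, cut at about 0.9% in these data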
hcDAF-12 act = H. contortus DAF-12 nuclear receptor activators, primary screen, cell-based, luminescence, HEK293, lit1-tk-luc reporter; HEK293 hcDAF-12 lit1-tk-luc reporter; 0% DMSO, 100% Δ7-dafachronic acid; activation, % at 6.8 µM; actives 1.4% (n = 370,000); AID 652067, 2013;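 active = activation above the mean of all tested compounds plus 3 SD, cut at about 5.5% in these data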
hgDAF-12 ag = H. glycines DAF-12 receptor agonists, primary screen, cell-based, luminescence, HEK293, GAL4 fusion, UAS-luciferase; Nuclear hormone receptor DAF-12 (Heterodera glycines), GAL4 fusion; HEK293 GAL4-hgDAF12 UAS-luciferase reporter, agonist luminescence; normalized to butyrate control; activation, % at 6.8 µM; actives 1.8% (n = 370,000); AID 687014, 2013;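 active = activation above a cutoff set at the mean of all screened compounds plus 3 SD, cut at about 10% in these data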
DAX1 inh-2 = DAX1 (NR0B1) inhibitors on StAR promoter, primary screen, cell-based, luminescence, SF-1 (NR5A1), full-length DAX-1 | HEK293T StAR-luciferase reporter, SF-1/DAX-1 repression relief | inhibition, % at 6.8 µM | actives 1.1% (n = 370,000) | AID 652010, 2013;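 active = inhibition above the mean over all tested compounds plus 3 SD, cut at about 3.6% in these data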;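 also: higher inhibition means more luminescence from relief of DAX-1 repression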
Hits are given with their value; – = inactive; · = no result shown. A selection: hits, their analogues and other compounds. The true share with any hit is near 4.1%.

SMILES | DAX1 inh-1 | ssDAF-12 act | hcDAF-12 act | hgDAF-12 ag | DAX1 inh-2
CC(=O)Nc1sc(C)c(C)c1C(=O)OCC(=O)Nc1ccccc1C(F)(F)F | – | – | – | 10.7 | –
O=C(NCC1CC1)c1cc2c(c(-c3cccc(-c4ccccc4F)c3)n1)[C@@H](CCO)N(C(=O)CC1CC1)C2 | · | – | – | – | –
O=C(Nc1cccc(Cl)c1)Nc1nnc([C@H]2C[C@H](O)[C@@H](CO)O2)s1 | · | – | – | – | –
Nc1ccc(N=Nc2ccccc2O)c(N)c1 | · | 1.6 | – | – | –
C=CCN(Cc1ccc2c(c1)OCO2)C(C#CC1CC1)C(C)C (stereo unspecified) | · | – | – | – | –
NC(=S)N=Nc1c(O)n(CC(=O)Nc2ccccc2)c2ccccc12 | – | – | – | – | –
Cc1cc(NC(=O)CSc2nc3c(C)ccc(C)c3cc2C#N)no1 | 5.7 | – | – | – | –
CC(C)N1CCN(Cc2ccc(-c3ccccc3)cc2)CC1CCO (stereo unspecified) | – | – | – | – | –
CCOC(=O)c1sc(=S)n(-c2cc(F)ccc2F)c1N | – | – | – | – | –
O=C(Nc1nnc(SCc2ccccn2)s1)C1CC(=O)N(c2ccccc2)C1 (stereo unspecified) | 6.5 | – | – | – | –
COc1ccc(/C=C2\SC(N)=NC2=O)cc1 | 4.9 | – | – | – | –
O=[N+]([O-])c1ccc(Cl)c(C[n+]2cccc3ccccc32)c1 | – | 1.5 | – | – | –
COc1ccc(OC)c(Cc2nnc(CCC(=O)N3CCCCC3)o2)c1 | – | – | – | – | –
Cc1cc(C)c2sc(NC(=O)CN3C(=O)CCC3=O)nc2c1 | 5.1 | – | – | – | –
CC(C)Oc1cccc(-c2n[nH]c(=S)n2N=Cc2cccc([N+](=O)[O-])c2)c1 | · | – | – | – | –
CC(C)c1ccc(C(=O)Nc2cc(Cl)ccc2C(=O)O)cc1 | · | – | – | – | ·
CCOc1cc(/C=C(/C#N)c2nc3ccccc3[nH]2)ccc1Oc1ccc([N+](=O)[O-])cn1 | – | – | 5.8 | – | –
Clc1cc(Cl)c(OCc2nc(-c3ccccn3)no2)cc1Cl | – | – | – | – | –
COC(=O)c1cc2c(c3c4cc(C)ccc4n(S(=O)(=O)c4ccc(C)cc4)c13)C(=O)N(Cc1ccc(N(C)C)cc1)C2 | · | – | – | – | –
CCC(=O)c1ccc(OC(=O)c2cnccn2)cc1 | 5.0 | – | – | – | –
O=C(OCc1nc2ccccc2s1)c1ccc([N+](=O)[O-])o1 | – | · | · | · | ·
O=C(O)c1cccnc1Sc1ccccc1 | – | – | – | – | –
FC(F)(F)c1nnc(N2CCN(c3ccc(Cl)cc3)CC2)s1 | 5.2 | – | – | – | –
NS(=O)(=O)c1ccc(CNC(=S)NC2CCCC2)cc1 | 4.5 | – | – | – | –
O=C(O)COn1c(-c2ccc(Cl)cc2)nc2ccc(Cl)cc21 | – | – | 6.2 | – | –
SMILES | DAX1 inh-1 | ssDAF-12 act | hcDAF-12 act | hgDAF-12 ag | DAX1 inh-2
O=C1NC(=NCc2ccccc2)S/C1=C/c1ccc(O)cc1 | – | – | – | – | –
CCOc1cc(C(=O)NCCOC)cc(OCC)c1OCC | – | 1.5 | – | – | –
O=c1c2cc3cc(Cl)ccc3nc2ncn1N1CCCCC1 | · | 0.9 | – | – | –
COc1cccc(OC)c1NC(=O)OCCN1CCCC12CCC(c1ccccc1)CC2 (stereo unspecified) | · | – | – | – | ·
O=C(c1cccs1)N(C(=O)c1cccs1)c1ccc(Br)cn1 | – | – | – | – | –
COc1cccc(CC(=O)Nc2ccc3c(c2)c(=O)n(C)n3-c2ccc(C(C)(C)C)cc2)c1 | · | 4.1 | – | – | –
CC(=O)N1c2ccccc2Oc2cc3ccccc3cc21 | – | – | 5.7 | – | –
Cc1cc(NC(=O)CSc2nnc(C)n2-c2ccccc2C)no1 | 4.2 | – | – | – | –
C[C@H]1[C@@H](OC(=O)Nc2ccccc2Cl)CC[C@@]23CCCN2C(=O)CCC[C@@H]13 | · | – | – | – | ·
COc1ccccc1OCCSc1nc2ccccc2n1CC(O)CO (stereo unspecified) | 4.7 | – | – | – | –
